{
  "source": "PubChem BioAssay (EPA / NIEHS)",
  "note": "Records with an inconclusive call do not appear. Calls of active or inactive are those of the source. How the source made its calls: active means hit-call score of the fitted dose curve at least 0.9, where 1 is the maximum; inconclusive means response in the unintended direction; inactive means score below 0.9.",
  "data": [
    {"test": "STM_H9_NormalizedViability: Cytotoxicity Assessment at 120 hours in the Stemina devTOX quickPredict H9 human embryonic stem cell (hESC)-based Assay (AID 2283784)", "description": "STM_H9_viability utilizes undifferentiated H9 cells to measure cell viability.STM_H9_NormalizedViability is a component calculated in the STM_H9_viability assay. It measures cell viability using background corrected relative fluorescence units (RFU) value from the CellTiterFluor Assay normalized to the value of the 0.1% DMSO neutral control treatment (by 96-well plate)Data from the assay component STM_H9_Viability was analyzed at the assay endpoint STM_H9_Viability_Norm in the positive analysis fitting direction relative to DMSO as the negative control and baseline of activity. Using a type of viability reporter, loss-of-signal activity can be used to understand viability.\nH9 hESCs maintained in a pluripotent state were exposed to test compound for 72h with chemical replenishment with media replacement every 24h. Cell-conditioned media from the final 24-h treatment period was collected for analysis of the targeted biomarker, and cell viability of the corresponding cell layer was assessed. The chemical library was tested in blinded fashion. Each test plate included 1uM Methotrexate (MTX; Selleck Chemicals, Houston, Texas) as a positive reference, 5 nM MTX as a negative reference, 0.1% DMSO as the neutral (vehicle) control, and sample-level media blanks.H9 cell-conditioned media from the final 24-h treatment period was collected for analysis of the targeted biomarker and cell viability was measured from the corresponding cell layer. Cell viability was measured using the CellTiter-Fluor assay (Promega, Madison, Wisconsin) based on proteolytic cleavage of a substrate to fluorescent signal proportional to the number of living cells. The cell viability Relative Fluorescence Unit (RFU) was background corrected and normalized to mean RFU of the neutral control (0.1% DMSO). The collected H9-cell-conditioned media samples were processed for targeted biomarker analysis as described (Palmer et al., 2013). Briefly, spent media samples were deproteinized (40% acetonitrile) and processed for UPLC-HRMS. Data acquisition was performed using 4 separate UPLC-HRMS systems, consisting of an Agilent 1290 Infinity LC system (Agilent Technologies) interfaced with an Agilent high-resolution mass spectrometer (models G6520A, G6520B, G6530A, and G6224A). A Waters Acquity UPLC BEH Amide column (2.1mm x 50mm, 1.7lm particle size; Waters, Milford, Massachusetts) maintained at 40C was applied for separation of metabolites using a 6.5min solvent gradient with 0.1% formic acid in water and 0.1% formic acid in acetonitrile (1.0ml/min flow rate). Data were acquired using MassHunter Acquisition software (version B 04.00, Agilent Technologies). The extracted ion chromatogram (EIC) areas for ORN, CYSS, and their respective spike-in C13-standards were determined using the Agilent MassHunter Quantitative Analysis software, version B.05.00 or newer (Agilent Technologies), and data were normalized as described in Palmer et al. (2017).", "values": [
      {"smiles": "O=C(NC(=O)c1c(F)cccc1F)Nc1ccc(OC(F)(F)C(F)OC(F)(F)F)c(Cl)c1", "note": "(stereo unspecified)", "outcome": "inactive"},
      {"smiles": "O=C(O)C(F)(F)C(F)(F)C(F)(F)C(F)(F)C(F)(F)C(F)(F)C(F)(F)F", "outcome": "inactive"},
      {"smiles": "CCOCN(C(=O)CCl)c1c(C)cccc1CC", "outcome": "inactive"},
      {"smiles": "CCOC1Oc2ccc(OS(C)(=O)=O)cc2C1(C)C", "note": "(stereo unspecified)", "AC50": "78.7 µM (active)"},
      {"smiles": "O=S(=O)(O)C(F)(F)C(F)(F)C(F)(F)C(F)(F)C(F)(F)C(F)(F)C(F)(F)C(F)(F)F", "outcome": "inactive"},
      {"smiles": "CCC(C)Nc1c([N+](=O)[O-])cc(C(C)(C)C)cc1[N+](=O)[O-]", "note": "(stereo unspecified)", "outcome": "inactive"},
      {"smiles": "CC1(c2ccc(Oc3ccccc3)cc2)OC(=O)N(Nc2ccccc2)C1=O", "note": "(stereo unspecified)", "AC50": "3.35 µM (active)"},
      {"smiles": "Cc1[nH]c(=O)n(C(C)(C)C)c(=O)c1Cl", "outcome": "inactive"},
      {"smiles": "O=S1OCC2C(CO1)C1(Cl)C(Cl)=C(Cl)C2(Cl)C1(Cl)Cl", "note": "(stereo unspecified)", "AC50": "78.4 µM (active)"},
      {"smiles": "CC(C)(C)C(O)C(Oc1ccc(Cl)cc1)n1cncn1", "note": "(stereo unspecified)", "outcome": "inactive"},
      {"smiles": "Oc1cc(Cl)ccc1Oc1ccc(Cl)cc1Cl", "AC50": "88.2 µM (active)"},
      {"smiles": "C#CCN1C(=O)COc2cc(F)c(N3C(=O)C4=C(CCCC4)C3=O)cc21", "AC50": "75.5 µM (active)"},
      {"smiles": "CCC(C)(NC(=O)c1cc(Cl)c(C)c(Cl)c1)C(=O)CCl", "note": "(stereo unspecified)", "AC50": "25.8 µM (active)"},
      {"smiles": "O=C(Nc1ccccc1)Nc1cnns1", "outcome": "inactive"},
      {"smiles": "CC(C)(C)C(O)/C(=C\\c1ccc(Cl)cc1Cl)n1cncn1", "note": "(stereo unspecified)", "AC50": "79.1 µM (active)"},
      {"smiles": "Oc1ccc(Cl)cc1Cc1ccccc1", "outcome": "inactive"}
    ]}
  ]
}
